# About 7,900 targets were measured; listed, in parts, are those with a hit and a random draw of the rest. About 0.6% of all pairs of compound and target were hits. Values without a mark were called inactive.
# Assays:
# Test in all cases: log2 fold change, soluble protein after heating vs DMSO (PISA); higher = thermal stabilisation; K562 cells, 10 uM, 30 min; active = over 0.2 and 3.5 SD of the protein, either way, in both replicates (recomputed)
# filanesib = compound: CON(C)C(=O)N1N=C(c2cc(F)ccc2F)S[C@@]1(CCCN)c1ccccc1 [filanesib]
# Procedure, shortened: (§1)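 Soluble protein was defined as the supernatant after 21,000xg for 90 min. It came from K562 cells at 2×10^6 cells/mL given 10 μM compound for 30 min, heated in aliquots for 3 min across 48°C-58°C, pooled, and extracted in PBS with 0.5% NP-40 at 4°C, and was quantified by TMTpro 16plex LC-MS/MS with equalised channel sums. Thermal stability against control samples, from duplicates, is reported as log2 fold change.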
# zotarolimus = compound: CO[C@H]1C[C@@H]2CC[C@@H](C)[C@@](O)(O2)C(=O)C(=O)N2CCCC[C@H]2C(=O)O[C@H]([C@H](C)C[C@@H]2CC[C@H](n3cnnn3)[C@H](OC)C2)CC(=O)[C@H](C)/C=C(\C)[C@@H](O)[C@@H](OC)C(=O)[C@H](C)C[C@H](C)/C=C/C=C/C=C/1C [zotarolimus]
# Procedure, shortened: as §1
# idasanutlin = compound: COc1cc(C(=O)O)ccc1NC(=O)[C@@H]1N[C@@H](CC(C)(C)C)[C@](C#N)(c2ccc(Cl)cc2F)[C@H]1c1cccc(Cl)c1F [idasanutlin]
# Procedure, shortened: as §1
# alisertib = compound: COc1cc(Nc2ncc3c(n2)-c2ccc(Cl)cc2C(c2c(F)cccc2OC)=NC3)ccc1C(=O)O [alisertib]
# Procedure, shortened: as §1
# [1] = compound: COc1cc2nc(-c3cc(F)ccc3O)nc(N[C@@H]3CNC[C@H]3C(C)(C)O)c2cc1OC
# Procedure, shortened: as §1
# gefitinib = compound: COc1cc2ncnc(Nc3ccc(F)c(Cl)c3)c2cc1OCCCN1CCOCC1 [gefitinib]
# Procedure, shortened: as §1
# [2] = compound: COc1cccc2cc(-c3nc([C@H]4CC[C@H](C(=O)O)CC4)n4ncnc(N)c34)[nH]c12
# Procedure, shortened: as §1
# lapatinib = compound: CS(=O)(=O)CCNCc1ccc(-c2ccc3ncnc(Nc4ccc(OCc5cccc(F)c5)c(Cl)c4)c3c2)o1 [lapatinib]
# Procedure, shortened: as §1
# pictilisib = compound: CS(=O)(=O)N1CCN(Cc2cc3nc(-c4cccc5[nH]ncc45)nc(N4CCOCC4)c3s2)CC1 [pictilisib]
# Procedure, shortened: as §1
# [3] = compound: CS(=O)(=O)c1ccc(-c2cnc(N)c(C(=O)Nc3ccccc3)n2)cc1
# Procedure, shortened: as §1
# [4] = compound: C[C@@H]1COCCN1C2=NC(=NC(=C2)C3(CC3)S(=O)(=O)C)C4=C5C=CNC5=CC=C4
# Procedure, shortened: as §1
# [5] = compound: C[C@H](C1=CC=C(C=C1)C(=O)NC2=C3C=CNC3=NC=C2)N
# Procedure, shortened: as §1
# duvelisib = compound: C[C@H](Nc1ncnc2nc[nH]c12)c1cc2cccc(Cl)c2c(=O)n1-c1ccccc1 [duvelisib]
# Procedure, shortened: as §1
# gandotinib = compound: Cc1cc(Nc2cc(CN3CCOCC3)c3nc(C)c(Cc4ccc(Cl)cc4F)n3n2)n[nH]1 [gandotinib]
# Procedure, shortened: as §1
# tozasertib = compound: Cc1cc(Nc2cc(N3CCN(C)CC3)nc(Sc3ccc(NC(=O)C4CC4)cc3)n2)n[nH]1 [tozasertib]
# Procedure, shortened: as §1
# [6] = compound: Cc1cc(SCc2sc(-c3ccc(C(F)(F)F)cc3)nc2C)ccc1OCC(=O)O
# Procedure, shortened: as §1
# ispinesib = compound: Cc1ccc(C(=O)N(CCCN)[C@@H](c2nc3cc(Cl)ccc3c(=O)n2Cc2ccccc2)C(C)C)cc1 [ispinesib]
# Procedure, shortened: as §1
# [7] = compound: COC1=CC=C(C=C1)CN2C=CC3=C2C=C(C=C3)C(=O)NO
# Procedure, shortened: as §1
# crizotinib = compound: C[C@@H](Oc1cc(-c2cnn(C3CCNCC3)c2)cnc1N)c1c(Cl)ccc(F)c1Cl [crizotinib]
# Procedure, shortened: as §1
# doramapimod = compound: Cc1ccc(-n2nc(C(C)(C)C)cc2NC(=O)Nc2ccc(OCCN3CCOCC3)c3ccccc23)cc1 [doramapimod]
# Procedure, shortened: as §1
# UniProt P01344, sequence (P01344 whole entry, looked up): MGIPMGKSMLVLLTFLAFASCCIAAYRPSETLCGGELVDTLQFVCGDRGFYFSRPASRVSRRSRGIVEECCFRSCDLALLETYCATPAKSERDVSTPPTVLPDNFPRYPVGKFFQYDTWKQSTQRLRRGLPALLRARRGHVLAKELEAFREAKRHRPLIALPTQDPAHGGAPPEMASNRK
# UniProt Q8IVP5, sequence (Q8IVP5 whole entry, looked up): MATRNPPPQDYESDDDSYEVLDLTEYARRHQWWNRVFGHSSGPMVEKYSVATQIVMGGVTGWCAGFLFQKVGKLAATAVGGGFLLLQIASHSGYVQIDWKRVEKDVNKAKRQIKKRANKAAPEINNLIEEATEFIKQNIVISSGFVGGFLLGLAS
# UniProt Q8WUI4, sequence (Q8WUI4 whole entry, looked up): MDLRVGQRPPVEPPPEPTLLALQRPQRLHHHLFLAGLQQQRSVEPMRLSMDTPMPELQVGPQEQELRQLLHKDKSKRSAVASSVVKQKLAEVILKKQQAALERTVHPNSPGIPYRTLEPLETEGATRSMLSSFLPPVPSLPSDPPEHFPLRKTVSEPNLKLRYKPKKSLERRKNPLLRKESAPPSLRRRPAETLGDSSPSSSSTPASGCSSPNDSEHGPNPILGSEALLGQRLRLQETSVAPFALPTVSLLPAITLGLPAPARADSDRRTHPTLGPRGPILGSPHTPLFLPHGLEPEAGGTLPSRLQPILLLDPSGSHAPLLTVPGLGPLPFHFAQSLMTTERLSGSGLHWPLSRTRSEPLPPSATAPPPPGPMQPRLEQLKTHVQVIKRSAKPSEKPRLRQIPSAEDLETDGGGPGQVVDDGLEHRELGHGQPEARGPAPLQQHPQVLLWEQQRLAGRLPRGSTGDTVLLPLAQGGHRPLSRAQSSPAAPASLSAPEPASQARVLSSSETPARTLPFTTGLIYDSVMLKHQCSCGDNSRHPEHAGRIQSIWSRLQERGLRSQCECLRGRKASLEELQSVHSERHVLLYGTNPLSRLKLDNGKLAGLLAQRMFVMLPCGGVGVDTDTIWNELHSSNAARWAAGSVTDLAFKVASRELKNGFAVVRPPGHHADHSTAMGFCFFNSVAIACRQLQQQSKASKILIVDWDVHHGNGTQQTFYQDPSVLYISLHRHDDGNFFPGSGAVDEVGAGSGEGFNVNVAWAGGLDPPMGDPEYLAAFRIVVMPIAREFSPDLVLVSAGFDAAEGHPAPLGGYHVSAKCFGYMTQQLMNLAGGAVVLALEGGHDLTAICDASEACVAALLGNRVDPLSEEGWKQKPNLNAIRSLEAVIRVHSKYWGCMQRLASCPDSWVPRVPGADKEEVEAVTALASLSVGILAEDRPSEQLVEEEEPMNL
# UniProt P15260, sequence (P15260 whole entry, looked up): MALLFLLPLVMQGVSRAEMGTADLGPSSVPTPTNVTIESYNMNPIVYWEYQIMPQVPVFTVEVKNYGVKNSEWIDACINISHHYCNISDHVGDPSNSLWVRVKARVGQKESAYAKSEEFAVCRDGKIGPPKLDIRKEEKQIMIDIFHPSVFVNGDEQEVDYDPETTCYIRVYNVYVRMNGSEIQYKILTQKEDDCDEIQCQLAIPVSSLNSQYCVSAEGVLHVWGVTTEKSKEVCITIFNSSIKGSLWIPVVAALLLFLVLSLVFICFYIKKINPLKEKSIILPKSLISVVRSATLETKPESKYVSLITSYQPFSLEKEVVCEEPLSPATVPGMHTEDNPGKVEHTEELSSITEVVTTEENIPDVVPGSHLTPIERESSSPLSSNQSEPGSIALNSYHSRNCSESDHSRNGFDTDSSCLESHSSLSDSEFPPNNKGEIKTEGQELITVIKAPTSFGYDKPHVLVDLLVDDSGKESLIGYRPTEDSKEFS
# UniProt Q53R41, sequence (Q53R41 whole entry, looked up): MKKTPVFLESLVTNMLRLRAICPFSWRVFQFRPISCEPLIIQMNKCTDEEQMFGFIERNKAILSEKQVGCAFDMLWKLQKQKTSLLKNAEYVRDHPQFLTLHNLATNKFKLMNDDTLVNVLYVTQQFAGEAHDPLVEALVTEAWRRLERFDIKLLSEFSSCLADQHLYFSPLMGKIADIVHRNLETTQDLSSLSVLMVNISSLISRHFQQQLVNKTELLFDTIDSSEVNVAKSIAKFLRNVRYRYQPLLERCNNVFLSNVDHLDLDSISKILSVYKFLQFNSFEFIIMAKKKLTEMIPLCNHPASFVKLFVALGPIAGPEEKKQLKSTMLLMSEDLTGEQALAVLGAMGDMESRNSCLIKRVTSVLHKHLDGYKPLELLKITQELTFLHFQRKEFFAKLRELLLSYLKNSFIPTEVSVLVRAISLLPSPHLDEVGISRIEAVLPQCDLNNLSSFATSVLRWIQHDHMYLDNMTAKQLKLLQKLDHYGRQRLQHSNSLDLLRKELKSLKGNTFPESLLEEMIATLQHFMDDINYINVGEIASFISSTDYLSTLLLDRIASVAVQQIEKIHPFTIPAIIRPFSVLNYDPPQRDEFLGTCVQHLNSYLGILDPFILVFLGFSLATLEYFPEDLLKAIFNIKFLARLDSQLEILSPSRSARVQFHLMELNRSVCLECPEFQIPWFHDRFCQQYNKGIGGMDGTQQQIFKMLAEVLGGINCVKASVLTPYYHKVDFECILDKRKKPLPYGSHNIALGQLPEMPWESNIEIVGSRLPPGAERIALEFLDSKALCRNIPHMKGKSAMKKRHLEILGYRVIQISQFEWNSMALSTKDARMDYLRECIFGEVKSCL
# UniProt I6L899, sequence (I6L899 whole entry, looked up): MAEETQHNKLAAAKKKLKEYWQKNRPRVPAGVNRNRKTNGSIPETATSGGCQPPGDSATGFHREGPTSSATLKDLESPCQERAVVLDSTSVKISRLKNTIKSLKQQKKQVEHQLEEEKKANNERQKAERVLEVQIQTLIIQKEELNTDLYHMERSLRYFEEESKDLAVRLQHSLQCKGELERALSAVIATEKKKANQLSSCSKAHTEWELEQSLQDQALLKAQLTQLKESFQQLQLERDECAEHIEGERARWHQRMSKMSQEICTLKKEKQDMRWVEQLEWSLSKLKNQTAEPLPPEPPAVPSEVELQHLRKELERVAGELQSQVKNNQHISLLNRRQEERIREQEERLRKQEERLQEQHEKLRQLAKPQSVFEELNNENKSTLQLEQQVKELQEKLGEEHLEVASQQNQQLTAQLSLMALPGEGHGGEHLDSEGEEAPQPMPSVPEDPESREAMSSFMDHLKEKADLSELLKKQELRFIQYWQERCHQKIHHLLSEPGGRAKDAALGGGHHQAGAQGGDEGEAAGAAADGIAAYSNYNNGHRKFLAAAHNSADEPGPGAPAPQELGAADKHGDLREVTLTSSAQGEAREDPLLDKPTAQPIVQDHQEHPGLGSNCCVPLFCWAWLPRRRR
# UniProt Q14687, sequence (Q14687 whole entry, looked up): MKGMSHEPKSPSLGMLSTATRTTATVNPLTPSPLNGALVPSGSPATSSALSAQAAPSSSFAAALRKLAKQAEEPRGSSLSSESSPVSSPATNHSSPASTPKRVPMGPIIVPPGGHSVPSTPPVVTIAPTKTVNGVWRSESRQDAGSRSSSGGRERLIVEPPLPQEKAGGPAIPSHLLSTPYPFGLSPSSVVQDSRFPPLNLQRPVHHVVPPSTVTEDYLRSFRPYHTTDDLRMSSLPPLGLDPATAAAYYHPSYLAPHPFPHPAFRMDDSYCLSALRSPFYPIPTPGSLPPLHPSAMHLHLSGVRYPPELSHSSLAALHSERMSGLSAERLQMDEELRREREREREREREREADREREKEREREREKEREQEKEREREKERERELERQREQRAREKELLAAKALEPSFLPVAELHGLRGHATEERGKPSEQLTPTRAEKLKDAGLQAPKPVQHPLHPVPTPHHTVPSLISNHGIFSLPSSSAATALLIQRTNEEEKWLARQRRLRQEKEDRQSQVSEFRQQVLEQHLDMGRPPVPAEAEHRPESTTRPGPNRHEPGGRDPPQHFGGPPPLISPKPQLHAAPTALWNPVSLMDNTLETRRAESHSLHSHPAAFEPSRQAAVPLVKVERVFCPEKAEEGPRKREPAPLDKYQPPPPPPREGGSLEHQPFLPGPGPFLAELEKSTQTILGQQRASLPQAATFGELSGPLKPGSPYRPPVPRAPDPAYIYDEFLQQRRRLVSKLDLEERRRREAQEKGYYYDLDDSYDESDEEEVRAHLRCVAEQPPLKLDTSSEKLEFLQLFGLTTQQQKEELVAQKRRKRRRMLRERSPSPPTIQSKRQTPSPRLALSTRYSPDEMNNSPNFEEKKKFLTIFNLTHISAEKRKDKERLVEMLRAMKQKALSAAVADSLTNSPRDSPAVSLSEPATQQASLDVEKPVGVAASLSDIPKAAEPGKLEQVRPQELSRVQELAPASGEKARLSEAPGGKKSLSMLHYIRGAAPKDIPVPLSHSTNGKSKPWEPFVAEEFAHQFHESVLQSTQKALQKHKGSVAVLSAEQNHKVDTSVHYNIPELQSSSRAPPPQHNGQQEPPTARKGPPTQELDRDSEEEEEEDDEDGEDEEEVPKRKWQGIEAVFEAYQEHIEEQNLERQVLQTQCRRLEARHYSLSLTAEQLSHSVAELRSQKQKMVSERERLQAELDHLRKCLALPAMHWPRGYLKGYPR
# UniProt Q9H6D7, sequence (Q9H6D7 whole entry, looked up): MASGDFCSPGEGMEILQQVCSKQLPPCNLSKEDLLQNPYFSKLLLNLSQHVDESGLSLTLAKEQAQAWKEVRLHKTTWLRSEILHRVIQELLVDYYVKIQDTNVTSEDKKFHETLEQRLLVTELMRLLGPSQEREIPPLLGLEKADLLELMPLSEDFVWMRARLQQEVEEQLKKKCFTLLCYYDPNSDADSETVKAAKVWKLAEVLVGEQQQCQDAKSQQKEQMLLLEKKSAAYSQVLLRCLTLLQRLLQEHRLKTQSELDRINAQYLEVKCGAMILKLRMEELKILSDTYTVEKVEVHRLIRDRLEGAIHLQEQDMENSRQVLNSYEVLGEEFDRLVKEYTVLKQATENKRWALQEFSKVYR
Target,log2 fold change (filanesib),log2 fold change (zotarolimus),log2 fold change (idasanutlin),log2 fold change (alisertib),log2 fold change [1],log2 fold change (gefitinib),log2 fold change [2],log2 fold change (lapatinib),log2 fold change (pictilisib),log2 fold change [3],log2 fold change [4],log2 fold change [5],log2 fold change (duvelisib),log2 fold change (gandotinib),log2 fold change (tozasertib),log2 fold change [6],log2 fold change (ispinesib),log2 fold change [7],log2 fold change (crizotinib),log2 fold change (doramapimod)
IFNGR1 (UniProt P15260),0.091,-0.067,0.105,-0.09,0.207,0.097,0.143,-0.058,-0.085,0.135,-0.1,0.068,-0.059,-0.053,-0.19,-0.162,-0.041,,,
"HBZ, A0A494C057",,,,1.67,,0.151,0.009,,,,,,,,,,,,,
GSTT1 (UniProt P30711),,0.07,0,-0.118,-0.015,0.023,0.029,0.003,0.027,,0.19,0.002,0.1,0.19,0.017,-0.061,0.026,0.014,0.332 (active),-0.003
FMR1 (UniProt Q06787),0.219,0.005,,-0.023,0.286,,0.322,-0.027,0.036,-0.067,,0.199,,0.045,,,-0.022,-0.3,0.151,-0.065
FAT1 (UniProt Q14517),0.097,-0.08,,-0.267,0.027,0.023,-0.098,0.029,0.041,0.027,-0.054,0.144,0.026,0.061,-0.124,0.009,-0.096,0.098,0.061,-0.435 (active)
HDAC10 (UniProt Q969S8),,-0.022,-0.157,-0.264,0.049,0.168,0.065,0.044,0.084,,,-0.045,0.04,0.008,-0.113,0.042,0.065,,,
FUNDC1 (UniProt Q8IVP5),-0.193,,,0.011,-0.138,,0.172,0.101,,0.046,,,,,,,,,,
GOLGA6B (UniProt A6NDN3),-0.115,,,-0.092,,0.012,0.102,,0.144,-0.003,0.036,,,0.404,,,,0.088,0.05,-0.139
GSE1 (UniProt Q14687),,-0.063,,,,0.224,,,,,,0.008,0.033,,,-0.046,-0.066,,,
GOLGA8R (UniProt I6L899),,-0.027,0.022,,0.345,,,-0.093,0.01,,,-0.059,0.242,0.324,-0.033,-0.067,-0.038,0.591 (active),-0.009,0.108
FBXO9 (UniProt Q9UK97),,-0.027,,0.466 (active),-0.169,0.007,0.077,0.012,0.036,,,-0.046,-0.03,-0.151,-0.071,0.079,-0.057,0.124,0.028,-0.081
HAUS4 (UniProt Q9H6D7),0.245,0.05,0.126,-0.103,0.024,-0.086,0.323,-0.038,-0.162,0.068,0.024,0.139,-0.303,0.015,0.041,-0.195,-0.259,,,
HDAC7 isoform 5 (UniProt Q8WUI4),0.121,0.054,0.024,-0.075,0.075,-0.015,0.046,0.071,-0.004,-0.027,0.016,-0.281 (active),0.008,0.011,-0.03,0.028,0.185,,-0.013,-0.018
HNRNPK isoform 3 (UniProt P61978),0.077,,,-0.063,,-0.066,0.005,,0.057,-0.056,-0.237,,0.038,-0.082,0.004,-0.037,0.014,-0.025,-0.009,0.05
GBE1 (UniProt Q04446),,0.045,0.002,0.019,-0.168,,-0.102,-0.022,,,-0.054,0.193,-0.026,,-0.001,0.094,-0.286,0.048,-0.565 (active),-0.02
FASTKD1 (UniProt Q53R41),-0.011,-0.192,-0.028,,,0.473,,,0.127,0.097,0.097,-0.027,0.035,-0.284,-0.253,0.12,-0.013,-0.037,0.001,0.037
HEATR3 (UniProt Q7Z4Q2),0.007,-0.004,,0.099,-0.083,0.072,0.046,0.004,-0.134,-0.001,0.094,0.123,0.078,-0.377,0.065,0.146,-0.006,0.027,-0.171,0.011
IGF2 isoform 3 (UniProt P01344),,,,,,,,,,,,,0.175,,,0.03,,0.041,-0.07,-0.13
